Common to all, as to experiment: NCI-60 one-dose screen, 48 h (100 = growth as untreated, 0 = no growth, -100 = all killed)
Settings in all cases: 10 µM unless noted

Assay [1] has as its system NCI-H23 lung.
Assay [2] has as its system NCI-H226 lung.
For assay [3], the system named is NCI-H322M lung.
Assay [4] concerns HOP-62 NSCLC.
Assay [5] concerns NCI-H460 lung.
The test system of assay [6] is 786-0 renal.
Assay [7] deals with DU-145 prostate.
The subject of assay [8] is MDA-MB-231 breast.
In assay [9] the test system is SF-268 CNS.
For assay [10], the system named is SNB-19 CNS.
For assay [11], the system named is UACC-62 melanoma.
For assay [12], the system named is SK-MEL-28 melanoma.
Assay [13] relates to SN12C renal.
Assay [14] relates to UO-31 renal.
The subject of assay [15] is OVCAR-3 ovarian.
The test system of assay [16] is NCI/ADR-RES ovarian.
Assay [17] concerns MDA-MB-435 melanoma.
The test system of assay [18] is MCF7 breast.
Assay [19] relates to KM12 colon.
Assay [20] relates to OVCAR-5 ovarian.

About 83,000 compounds went through this panel and 20% of them were active in at least one assay; those are over-represented in the sample as a whole.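 Results are percent growth after 48 hours of single-concentration exposure. 100 means growth as in untreated cells, lower positive values show inhibition; negative values down to -100 show cell death.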 A number with no mark means an inactive call. The source made the active and inactive calls. The calls were made as follows: active = growth percent below 10; inactive = the rest.

Turning to `CCC(C)/C=C(C)/C=C/C(=O)c1c(O)c(-c2ccc(O)cc2)c[nH]c1=O` (centres undefined), the growth is 64.6% in assay [1]; 91.5% in [2]; 59.3% in assay [3]; 60.8% in [4]; 31.6% in [5]; 49.7% in assay [6]. The growth in [7] is 24.8%; in assay [8] it was 70%; in assay [9], 33.3%; in assay [10], 59%; in assay [11], 48.8%; in [12] it was 91%. Also, the growth is 60.5% in assay [13]; 35% in assay [14]; 40.7% in assay [15]; 33.5% in [16]; 24.2% in assay [17]; 18.6% in assay [18]. In assay [19], the growth was 40.6%.
Take `CC1(C)N=C(N)N=C(N)N1c1ccc(CCCCc2ccc(Cl)cc2S(=O)(=O)F)c(Cl)c1`: the growth in [1] was 25.6%; in assay [2] it was 30.6%; in [3], 34.2%; in assay [4], 33.4%; in [5] it was 8.45% (active); in assay [6], 20.4%. Moreover, the growth was 22.5% in [7]; 27.4% in assay [8]; 25.2% in [9]; 36.6% in [10]; 22.5% in [11]; 37.8% in assay [12]. Moreover, the growth in [13] is 23.4%; in assay [14], 60.7%; in assay [20] it was 31.4%; in [15], 25.2%; in assay [16], 53.3%; in assay [17] it was 19.6%. The results for the growth in assay [18] and in [19] were 13.3% and 15.7%, respectively.
On to `CCC1CN1P(=O)(OCCOC)N1CC1CC` (centres undefined), for which the growth was 114% in [1]; 109% in assay [2]; 101% in assay [3]; 111% in [4]; 111% in assay [5]; 103% in [6]. Also, the growth in assay [7] is 110%; in assay [8] it was 107%; in assay [9], 109%; in assay [10], 104%; in assay [11], 103%; in assay [12], 107%. Also, the growth in [13] was 101%; in [14] it was 88.6%; in [20] it was 103%; in assay [15] it was 119%; in assay [16], 115%; in assay [17] it was 98.9%. Further, the growth in assay [18] is 99.4%; in assay [19], 114%.
As for `O=C(CI)Nc1ccc(Br)cc1`, the growth in assay [1] was 32%; in assay [2] it was 69.7%; in [3], 95.4%; in assay [4], -62.7% (active); in assay [5], 95.3%; in assay [6] it was 91.3%. In addition, the growth is 23.3% in assay [7]; 44.2% in assay [8]; 75.8% in assay [9]; 92.1% in assay [10]; 79.2% in [11]; 109% in assay [12]. The growth in [13] is 15.7%; in assay [14], -82.3% (active); in assay [20] it was 94.9%; in assay [15], -78.7% (active); in assay [16], 100%; in [17], 52%. The values for the growth in assay [18] and in assay [19] were 32.4% and 88.1%, respectively.
For `O=CN1N=C(c2ccc3c(c2)OCO3)CC1c1sc(N(CCCl)CCCl)nc1Cl` (centres undefined), the growth in assay [1] is 101%; in assay [2] it was 95.9%; in assay [3], 75.1%; in assay [4], 93%; in [5], 105%; in assay [6], 87.8%. Also, the growth was 107% in assay [7]; 89.9% in assay [8]; 93.7% in assay [9]; 91% in [10]; 77.5% in assay [11]; 101% in assay [12]. In addition, the growth in [13] was 94.8%; in [14], 74.5%; in assay [20], 90.1%; in [15], 95.5%; in [16] it was 101%; in assay [17], 97.6%. For the same compound, the growth in assay [18] was 88.9%; in assay [19], 93.9%.
Turning to `COc1cc2c(cc1OC)CN(C)C(C)C2` (centres undefined), the growth in assay [1] is 101%; in assay [2], 96.8%; in [3], 106%; in assay [4] it was 92%; in assay [5] it was 106%; in assay [6] it was 101%. For the same compound, the growth was 109% in [7]; 110% in assay [8]; 96% in assay [9]; 99% in [10]; 89.4% in [11]; 106% in assay [12]. For the same compound, the growth in assay [13] was 94.2%; in [14] it was 93%; in [20] it was 101%; in assay [15], 113%; in assay [16] it was 101%; in [17], 101%. The growth in assay [18] is 95.5%; in assay [19], 102%.
As to `COc1ccc(/C=C\c2cc(OC)c(OC)c(OC)c2)cc1N/C=C\C(=O)c1c[nH]c2ccccc12`, the growth was 26.6% in assay [1]; -0.606% (active) in [2]; 40.6% in assay [3]; 39.3% in assay [4]; 6.44% (active) in [5]; 20.9% in [6]. For the same compound, the growth is 3.53% (active) in assay [7]; 18.4% in [8]; 15.1% in assay [9]; 38.6% in [10]; 31% in assay [11]; 33.8% in assay [12]. Further, the growth in assay [13] is 26.1%; in assay [14] it was 26.4%; in assay [20], 18.8%; in assay [15] it was -9.54% (active); in [16], 0.644% (active); in assay [17], -7.95% (active). Further, the growth in [18] is 14.7%; in [19] it was 3.99% (active).
For the compound `O=[As]c1ccc(C(=O)c2ccc(Oc3ccccc3)cc2)cc1` (centres undefined), the growth in [1] is -77.5% (active); in [2], -85.5% (active); in assay [3] it was -79.1% (active); in [4] it was -98.3% (active); in [5] it was -31.9% (active); in assay [6], -99.6% (active). Moreover, the growth in [7] was -94% (active); in assay [8], -98.4% (active); in assay [9], -89.2% (active); in assay [10], -97.4% (active); in assay [11] it was -98.1% (active); in [12] it was -96.3% (active). Also, the growth in assay [13] was -98.4% (active); in assay [14], -84.6% (active); in assay [20], -95.4% (active); in [15], -93.9% (active); in assay [16], -52.4% (active); in [17], -52% (active). Moreover, the growth in assay [18] is -48.6% (active); in assay [19], -87.2% (active).

These data come from PubChem BioAssay (NCI).
